# Compounds with a hit are over-represented: about 12% of the library has one in this group of screens.
# HP1b chromo inh – HTS for Inhibitors of HP1-beta Chromodomain Interactions with Methylated Histone Tails; AlphaScreen HP1-beta / biotin-H3K9me3 peptide binding; Potency, µM (series often up to 114 µM), hits mostly inhibitors; hit rate 0.56% among 390,000; AID 540317, 2011; also: nearly all actives have a fitted effect of over 70% in size
# Target sequence (P83916 whole entry, looked up): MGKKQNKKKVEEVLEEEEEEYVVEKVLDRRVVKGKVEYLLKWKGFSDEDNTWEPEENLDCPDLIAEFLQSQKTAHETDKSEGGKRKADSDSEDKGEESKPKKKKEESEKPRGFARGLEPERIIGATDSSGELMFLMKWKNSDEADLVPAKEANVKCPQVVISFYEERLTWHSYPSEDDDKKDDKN
#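 AlphaScreen: HP1-beta (50 nM) preformed 30 min with biotin-H3(1-18)K9me3 peptide (50 nM) in PBS pH 7.4, 0.01% Tween-20. Compound added for 30 min at RT, then streptavidin donor/nickel chelate acceptor beads (10 ug/mL) for 30 min.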
# Sfp PPTase inh – qHTS Assay for Inhibitors of Bacillus subtilis Sfp phosphopantetheinyl transferase (PPTase); Biochemical Sfp PPTase activity, qHTS; Potency, µM, usual class: inhibitors; hit rate 3.5% among 310,000; AID 1490, 2009;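 also: the enzyme is Sfp with the accession as filed and its product quenches rhodamine fluorescence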
#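 Reaction rates are the 30-min fluorescence difference (ex 525, em 598 nm) in wells containing 15 nM Sfp, 5 uM rhodamine-CoA and 12.5 uM BHQ-2-YbbR at pH 7.6 with 10 mM MgCl2.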
# G9a inh – qHTS Assay for Inhibitors of Histone Lysine Methyltransferase G9a. hit rate 8.8% among 350,000. AID 504332, 2011. Potency, µM (doses to about 102 µM), most hits filed as inhibitors. Histone-lysine N-methyltransferase EHMT2 (Homo sapiens), Q96KQ7. G9a H3K9 monomethylation, AlphaScreen, 2 h; also: nearly all actives have a fitted effect of over 75% in size
# Target sequence (Q96KQ7 913-1193 limits assumed): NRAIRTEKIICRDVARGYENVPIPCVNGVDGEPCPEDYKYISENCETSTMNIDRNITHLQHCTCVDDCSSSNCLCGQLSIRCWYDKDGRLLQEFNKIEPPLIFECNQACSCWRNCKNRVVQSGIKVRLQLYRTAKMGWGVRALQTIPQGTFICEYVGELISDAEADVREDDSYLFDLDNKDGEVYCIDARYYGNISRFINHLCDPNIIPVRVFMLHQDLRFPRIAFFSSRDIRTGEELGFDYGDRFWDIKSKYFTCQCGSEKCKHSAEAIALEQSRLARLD
#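 Methyltransferase reactions run at room temperature for 2 h (20 nM enzyme, 500 nM biotin-H3K9 peptide, 20 uM SAM) after a 15 min compound preincubation; product detected by AlphaScreen beads and anti-H3K9me1 antibody.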
# BAZ2B block – qHTS Assay for Inhibitors of BAZ2B; Bromodomain adjacent to zinc finger domain protein 2B (Homo sapiens), Q9UIF8; AlphaScreen BAZ2B-H3K14Ac peptide displacement; Potency, µM (top dose mostly 114 µM), hits mostly inhibitors; hit rate 4.4% among 360,000; also: nearly all actives have a fitted effect of over 60% in size
#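 BAZ2B 50 nM plus b-H3(5-23)K14Ac 50 nM, PBS pH 7.4/0.01% Tween-20, 30 min RT; compound added (max 110 uM), 30 min RT; streptavidin donor/Ni-chelate acceptor beads 10 ug/mL final, 20 min dark; AlphaScreen read.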
# JMJD2A Tudor – qHTS Assay for Inhibitors of JMJD2A-Tudor Domain | Lysine-specific demethylase 4A (Homo sapiens), O75164 | AlphaScreen JMJD2A-Tudor / H3K4me3 peptide binding | Potency, µM (doses to about 114 µM), hits mostly inhibitors | hit rate 4.4% among 390,000; also: nearly all actives have a fitted effect of over 50% in size
# PLK1 PBD block – qHTS for Inhibitors of PLK1-PDB (polo-like kinase 1 - polo-box domain): Primary Screen | Serine/threonine-protein kinase PLK1 (Homo sapiens), P53350 | Plk1 PBD binding of FITC phosphopeptide, fluorescence polarization | Potency, µM, actives largely listed as inhibitors | hit rate 2.8% among 360,000 | AID 720504, 2013; also: series mostly up to about 57 µM; nearly all actives have a fitted effect of over 65% in size
# Hits are given with their value; n = inactive; u = inconclusive; x = not tested or not shown; [ ] = remark or other dose. Calls follow the shape of the dose curve; as a rule, active = well fitted curve in the direction sought with a large enough effect; inconclusive = small, poorly fitted or top-dose-only effect, or another doubt; inactive = no such curve, though single readings can be large; an effect the other way counts as inactive or inconclusive.
SMILES,HP1b chromo inh,Sfp PPTase inh,G9a inh,BAZ2B block,JMJD2A Tudor,PLK1 PBD block
CCCCCCCC(=O)OC[C@H](CO)OC(=O)CCCCCCC,x,n,n,x,x,x
Cc1nnc(N2CCCC(C(=O)Nc3cccc(C(F)(F)F)c3)C2)c2nn(-c3ccccc3)c(C)c12 (stereo not given),n,x,n,n,n,x
Cc1ccc(S(=O)(=O)N2CCN(C(=O)c3sccc3C)CC2)cc1,n,x,u,u,n,n
C=CCNC(=O)C(=O)NCCCN1CCOCC1,n,n,x,n,n,n
C=C1C(=O)c2sccc2C(c2ccc(OC)c(OC)c2)C1COC(C)=O (stereo not given),n,x,x,x,n,26.7µM
N#CC1=C(N)N=C(SCc2ccccc2)C(C(N)=O)C12CCCCC2 (stereo not given),n,n,n[12.7 µM],u,n,n
CCCn1c(SCC(=O)c2ccc3c(c2)NC(=O)CO3)nc2ccccc21,n,n,u,n,n,9.47µM
Cc1ccc(S(=O)(=O)N2CCN(C(=O)COC(=O)CNC(=O)c3ccc(Cl)cc3Cl)CC2)c(C)c1,n,x,x,x,25.1µM,n
Cc1cc(C)n(-c2ccc(C(=O)OC(C)C(=O)Nc3ccc(C(N)=O)cc3)cc2)n1 (stereo not given),n,x,79µM,n,n,n
Fc1ccccc1Nc1nc(Cl)nc(Cl)n1,n,n,n,n,u,18.9µM
COc1ccc(CNc2ccc3c(c2)ncn3-c2ccccc2OC)cc1,u,n,u,39.8µM,28.2µM,n
Cc1cccc(N2CCN(C(=O)CN3CCOc4ccccc43)CC2C)c1 (stereo not given),n,n,50.1µM,u,u,n
CC(C(=O)NCc1ccccc1)n1c(-c2ccc3c(c2)CCO3)nc2ccccc21 (stereo not given),x,x,x,x,x,n
CC(=O)Nc1cc(C(=O)NCc2ccccc2Cl)ccc1Sc1ccc(F)cc1,n,x,n,n,n,x
Cc1c(C(=O)N(C)c2cccc(C(F)(F)F)c2)sc2nc3n(c(=O)c12)CCCCC3,n,x,14.1µM,31.6µM,u,x
COc1ccc(C2CC(=O)N3CN(C4CCCCC4)CSC3=C2C#N)cc1 (stereo not given),u,x,1.8µM,x,7.1µM,x
CCCCCCOC(=O)Sc1nc2ccccc2o1,n,45µM,u,n,n,n
NC(=NCc1ccc2c(c1)OCO2)NC(=O)c1ccccc1,n,u,u,39.8µM,u,n
Cc1ccc(Nc2nc(CSc3nnc(-c4ccccc4C)n3C)cs2)cc1,n,u,31.6µM,u,79.4µM,n
O=C(Nc1ccc(F)cc1Cl)c1ccc2c(=O)n3c(nc2c1)CCC3,n,x,u,n,n,n
CCN(CC)c1ccc(/C=C/C(=O)c2cccnc2)cc1,n,n,n,u,u,n
Cc1ccccc1CCNC(=O)c1cc2ccccn2n1,n,x,n,n,n,x
Cc1[nH]c2ccc(C(=O)OC(C)C(=O)NC3(C#N)CCCCC3)cc2c1C (stereo not given),n,x,45µM,50µM,u,n
CN(C)c1ccc(CNC(=O)C2CCN(c3nc4ccccc4[nH]3)CC2)cc1,n,x,16µM,u,u,x
CC1=C(C(=O)Nc2ccccn2)C(c2ccccc2)n2ncnc2N1 (stereo not given),n,n,n,n,n,n
SMILES,HP1b chromo inh,Sfp PPTase inh,G9a inh,BAZ2B block,JMJD2A Tudor,PLK1 PBD block
Cc1nc2ccccc2c(=O)n1/N=C/C=C/c1ccccc1,n,n,n,n,n,n
C=CCOc1ccc(CNC(C)(C)CO)cc1OC,n,n,n,n,n,n
CC[C@]12c3[nH]c4ccccc4c3CCN1C(=O)C(CC(=O)NCCCOC)C[C@@H]2C(=O)N1CCN(C(=O)c2ccco2)CC1 (stereo not given in full),n,x,x,x,n,n
COc1cnc(-c2ccccn2)nc1Oc1ccc(F)cc1F,n,n,n,40µM,n,n
COc1ccc(C2C(=O)N(C3CCCCC3)CC(=O)N2C2CCCC2)cc1 (stereo not given),n,n,n,n,n,n
Nc1ncn(C(=S)Nc2ccccc2)n1,n,x,x,x,n,n
O=C(/C(=C/c1cccnc1)n1ccnc1)c1ccc(Cl)cc1Cl,n,u,n,u,n,u
O=C(CCN1C(=O)C2C3C=CC(C3)C2C1=O)NCCc1ccccc1 (stereo not given),n,n,n,n,n[11.4 µM],23.8µM
Clc1ccc(C2=NNC(=NCc3ccccc3)SC2)cc1,n,u,n,u,u,u
Nc1cc(-c2ccccc2)ccc1O,n,n,22.4µM,u,u,21.2µM
C=CCNC(=S)NNC(=O)COc1ccc(Cl)cc1Cl,n,n,10µM,n,u,n
COCCn1c(=S)[nH]c2cc(C(=O)N3CCc4ccccc4C3)ccc2c1=O,n,n,n,n,31.6µM,u
Cc1cc(=O)[nH]c(N/N=C/c2ccco2)n1,n,u,n[2.33 µM],n,n,n
CCCCOC(=O)C1CN(c2ccccc2)N=C1C(=O)OCC (stereo not given),n,n,n,n,n,n
Fc1ccccc1NC(=S)NCc1ccccc1,n,n,u,n,n,n
C[C@H](CO)N1C[C@H](C)[C@@H](CN(C)C(=O)OCc2ccccc2)OCc2cn(nn2)CCCC1=O,x,x,x,x,x,n
COC(=O)c1cc(OC)c(=O)c2c(OC)c(OC)ccc2c1,x,n,n[2.33 µM],x,x,x
COc1ccccc1-n1c(C)nc(=O)c(-c2ccccc2)c1C,n,n,n[12.7 µM],n,n,n
Cc1cccc(Cn2c(CN3CCCC(C)C3)nc3c2c(=O)n(C)c(=O)n3C)c1 (stereo not given),n,x,n,x,n,x
O=[N+]([O-])c1ccc2[nH]c3c(c2c1)CCCC3,n,n,40µM,u,u,n
Cc1ccc2sc(C)[n+](CCCS(=O)(=O)[O-])c2c1,n,2.82µM,u,n,n,n
C=CC[C@H]1CC(Cc2ccccc2)=C[C@H](CC=C)N1,u,n,44.7µM,n,u,23.8µM
CCN(CC(=O)Nc1c(F)cccc1F)C(=O)Cc1ccc2c(c1)CCC2,u,x,10µM,n,n,17µM
CCN1CCCc2cc(CN(CCN3CCOCC3)C(=S)Nc3ccccc3OC)ccc21,n,n,25.1µM,39.8µM,39.8µM,n
O=c1c(-c2ccco2)[n+]([O-])c2ccccc2n1OCc1ccccc1[N+](=O)[O-],n,50µM,35µM,n,n,n

# Assay outcomes deposited in PubChem BioAssay by National Center for Advancing Translational Sciences (NCATS).
